Source: PubChem
Methyltransferases: Primary Screen for Target Class Profiling of Small Molecule Inhibitors of Methyltransferases; purified enzyme, MTase-Glo SAH luminescence; stronger effect = lower value; calls only at 40 µM; 3.9% of 25,000 active; AID 1745853, 2022; call rule not given here
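Each enzyme was reacted with SAM and its substrate, with compounds tested once at 40 uM; SAH formed was read by MTase-Glo luminescence.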
Each line names hits and unclear results; the compound was inactive in the other large screens; ! = not active in a repeat. The sample as a whole holds a higher share of hits than the screen did.

CN1CCN(c2nc3c(c(=O)[nH]2)CCN(Cc2cn[nH]c2-c2ccc(F)cc2)CC3)CC1	none
CC(C)(C)c1ccc(-c2nc3ccccc3[nH]2)cc1	Methyltransferases active
Cc1ccc(NC(=O)c2ccc(CN3CCNCC3)cc2)cc1Nc1nccc(-c2cccnc2)n1	none
C[C@@H](NC(=O)C(=O)c1c[nH]c2ccc([N+](=O)[O-])cc12)c1ccccc1	none
CCc1cc2c(cc3n2CC(C)(C(=O)NC2CCC(C)CC2)N(CCCN2CCCCC2)C3=O)s1 (stereo not drawn)	none
CC1OC(OC2C(O)COC(O[C@@H]3[C@@H](O)[C@@H](O)[C@H](OC4C(OC(=O)[C@]56CCC(C)(C)CC5C5=CCC7[C@@]8(C)C[C@H](O)[C@H](OC9OC(CO)C(O)C(O)C9O)[C@@](C)(CO)C8[C@H](O)C[C@@]7(C)[C@]5(C)CC6)OCC(O)C4O)O[C@H]3C)C2O)C(O)C(O)C1O (stereo partly drawn)	none
COc1ccc(CC(=O)NC2CCN(c3nc4ncccc4o3)C2)cc1 (stereo not drawn)	none
Cc1nnnn1CCC(=O)Nc1nn(C)c2cccc(N3CCOCC3)c12	none
CCN(CC)CCCN1C(=O)c2cc3occc3n2CC1(C)C(=O)NC1CCC(C)CC1 (stereo not drawn)	none
CC1(C(=O)NC2CCCC2)Cn2c(ccc2-c2ccccc2)C(=O)N1Cc1ccco1 (stereo not drawn)	none
CCCn1c(C)cnc1CC1CCN(S(=O)(=O)CCC)CC1	none
COc1ccccc1Nc1ccnc(N2CCCC(C(=O)NCc3cccc(Cl)c3)C2)n1 (stereo not drawn)	none
COc1ccc(NC(=O)CCc2nnc3n(Cc4ccccc4)c(=O)c4ccccc4n23)cc1OC	none
C[n+]1cc2c3c(ccc2c2ccc4cc5c(cc4c21)OCO5)OCO3	Methyltransferases active
CN1CCN(C2CCC(n3cc(-c4ccc(Oc5ccccc5)cc4)c4c(N)ncnc43)CC2)CC1 (stereo not drawn)	Methyltransferases active
O=C(Nc1cccc(Nc2cc(Nc3cccc(C(F)(F)F)c3)ncn2)c1)C1CC1	Methyltransferases active
CCS(=O)(=O)N1CCN(c2ccc(Nc3ncc(C(N)=O)c(NC4CC4)n3)cc2)CC1	Methyltransferases active
COc1cc(/C=C/C(=O)OC[C@H]2O[C@@](CO)(O[C@H]3O[C@H](CO)[C@@H](O)[C@H](O)[C@H]3O)[C@@H](OC(=O)/C=C/c3ccc(O)c(OC)c3)[C@@H]2O)ccc1O	Methyltransferases active
O=C(Nc1ccccc1F)C1CN(C2CCCC2)C(=O)N1 (stereo not drawn)	none
Cc1nn(C)c(C)c1NC(=O)CC[C@H]1NC(=O)c2ccccc2NC1=O	none
CC1(C)SC2C(NC(=O)[C@H](C(=O)O)c3ccsc3)C(=O)N2C1C(=O)O (stereo partly drawn)	none
CN1CCN(c2nc3cc(C(F)(F)F)ccc3n3cccc23)CC1	none
O=C(Nc1ccccc1)N1CCC(Cc2cnc3ccccc3c2)CC1	none
CC(C)n1nc(-c2ccc(NC(=O)Nc3cccc(C(F)(F)F)c3)cc2)c2c(N)ncnc21	Methyltransferases active
O=C(O)c1ccc(NC(=O)[C@H](CC2CCCC2)n2cnc(C(F)(F)F)c2)nc1	none
C=C(F)c1sc(CNCCCNc2cc(=O)c3ccccc3[nH]2)c(C)c1Br	Methyltransferases active
CC(C)OCCCn1c(=O)c2ccccc2n2c(SCC(=O)Nc3cccc(F)c3)nnc12	none
CCOC(=O)c1cnc2ccc(C)cc2c1Nc1cccc(C)c1	none
CC(C)Oc1ccc(CN2C(=O)c3cc4ccccc4n3CC2(C)C(=O)NC2CCCC2)cc1 (stereo not drawn)	none
COc1cccc(CSc2nnc3n(Cc4ccc(F)cc4)c(=O)c4ccccc4n23)c1	none
CN1C(=O)c2cc(C(=O)NCc3cccc(Br)c3)nn2CC1(C)C(=O)NC1CCCC1 (stereo not drawn)	none
CCCn1c(=O)c2ccccc2n2c(SCc3ccccc3F)nnc12	none
CC(C)c1cc2n(n1)CC(C)(C(=O)NC1CCCCC1)N(c1cccc(Cl)c1)C2=O (stereo not drawn)	none
Cc1ccccc1-c1cc(O)c2c(c1)CN(C(=O)C1CCNCC1)CCO2	none
CC1(CO)CC[C@]2(C(=O)O[C@@H]3O[C@H](CO)[C@@H](O)[C@H](O)[C@H]3O)CC[C@]3(C)C(=CCC4[C@@]5(C)C[C@H](O)[C@H](O[C@@H]6OC[C@@H](O)[C@H](O)[C@H]6O)[C@@](C)(CO)C5CC[C@]43C)C2C1 (stereo partly drawn)	Methyltransferases active
CCNC(=O)N1CCCCCC1CN1CCC(C)CC1 (stereo not drawn)	none
CCc1nc2cc(N3CCCC(C(=O)O)C3)cnc2nc1CC (stereo not drawn)	none
COc1cccc(-c2ccc3c(n2)CNC(=O)CO3)c1	none
CC(C)CNC(=O)c1ccc2c(=O)n(CC(C)C)c3nn(CC(=O)c4cccc(Cl)c4)c(=O)n3c2c1	none
CCN1CCN(C(=O)C2CCc3ncc(-c4ccsc4)n3C2)CC1 (stereo not drawn)	none
Clc1cc(NC2CCCCC2)n2nccc2n1	none
CCCCN1C(=O)c2cc(C(=O)Nc3cccc(Cl)c3C)nn2CC1(C)C(=O)NC1CCCC1 (stereo not drawn)	none
COC(=O)c1ncn2c1C(=O)N(CCc1ccc(OC)c(OC)c1)C(C)(C(=O)NC1CCCCC1)C2 (stereo not drawn)	none
CN1C(=O)c2cc(C(=O)Nc3ccccc3Br)nn2CC1(C)C(=O)NC1CCCCC1 (stereo not drawn)	none
CC(C)CCn1c(=O)c2ccccc2n2c(=O)n(CC(=O)NCc3ccccc3)nc12	none
Cn1c(CNc2ccc(C(=N)N)cc2)nc2cc(C(=O)N(CCC(=O)O)c3ccccn3)ccc21	Methyltransferases active
CC1CCN(S(=O)(=O)c2cccc3c2C(=O)c2ccccc2C3=O)CC1	none
O=C(Cn1c(=O)oc2cc(S(=O)(=O)N3CCCC3)ccc21)Nc1cccc(Cl)c1	none
Cc1cc2c(cc3n2CC(C)(C(=O)NC2CCCCCCC2)N(Cc2ccccc2Cl)C3=O)o1 (stereo not drawn)	none
Nc1ncnc2c1ncn2[C@@H]1O[C@H](COP(=O)(O)CP(=O)(O)OP(=O)(O)O)[C@@H](O)[C@H]1O	none
COCc1cc([C@H]2N[C@@](C)(C(=O)OC)[C@H]3C(=O)N(C)C(=O)[C@@H]23)ccc1OC	none
COCCS(=O)(=O)c1ncc(CN(C)Cc2ccsc2)n1Cc1ccccc1	none
